Laboratory results taken from the supplement of paper PMC10037445.
Where “and” joins values, the source holds several entries; their conditions need not be identical. Equal values may be shown once. In all, about 2,900 compounds were measured (“NF-kB SEAP reporter activity, fold change vs agonist alone”: median about 0.99, highest 2% from about 2.6 on). Shown is part of a subset that was picked to be rich in the highest values.

Tests used:
RAW-Dual [1] = assay: NF-kB SEAP reporter activity, fold change vs agonist alone; cytotoxicity flag (confluency mask): not cytotoxic; higher = enhanced NF-kB activity
Outline: (§1)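 Cytotoxic wells were those whose IncuCyte confluency was below 70% of agonist controls in both mask sets. The cells were RAW-Dual macrophages at 50,000 cells/well in DMEM on 384-well plates, dosed with 50 nL of library stock by pin tool, stimulated with a PRR agonist 1 h later, and kept at 37 °C, 5% CO2 for 20 hours. IRF and NF-κB reporter activity, as fold change over agonist-alone wells, came from supernatant read by QuantiLuc luminescence and QuantiBlue absorbance, respectively.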

RAW-Dual [2] = assay: NF-kB SEAP reporter activity, fold change vs agonist alone; higher = enhanced NF-kB activity
Outline: as §1

RAW-Dual [3] = assay: NF-kB SEAP reporter activity, fold change vs agonist alone; cytotoxicity flag (confluency mask): cytotoxic (confluency <70% of control); higher = enhanced NF-kB activity
Outline: as §1

[4] = agonist: ODN 1826 (TLR9) 0.5 ug/mL
[5] = agonist: Pam2CSK4 (TLR2/6) 0.1 ug/mL
[6] = agonist: Pam3CSK4 (TLR2/1) 0.1 ug/mL
[7] = library stock concentration (final ~1000-fold dilution): 10 mM, cytotoxicity flag (confluency mask): not cytotoxic, agonist: Imiquimod (TLR7) […]
[8] = library stock concentration (final ~1000-fold dilution): 10 mM, cytotoxicity flag (confluency mask): not cytotoxic, agonist: MPLA (TLR4) […]
[9] = library stock concentration (final ~1000-fold dilution): 10 mM, cytotoxicity flag (confluency mask): cytotoxic (confluency <70% of control), agonist: Imiquimod (TLR7) […]
[10] = library stock concentration (final ~1000-fold dilution): 10 mM, cytotoxicity flag (confluency mask): cytotoxic (confluency <70% of control), agonist: MPLA (TLR4) […]

CCN(CC)Cc1ccc(C(=O)N(CCc2ccccc2OC)C2CCNC2)cc1 (stereo not drawn) (library stock concentration (final ~1000-fold dilution): 10 mM)
NF-kB SEAP reporter activity (RAW-Dual [1]; agonist: LPS (TLR4) 0.1 ug/mL): 0.9 | NF-kB SEAP reporter activity (RAW-Dual [1]; [4]): 0.312 | NF-kB SEAP reporter activity (RAW-Dual [1]; [5]): 0.883 | NF-kB SEAP reporter activity (RAW-Dual [1]; [6]): 0.613

CCN(CC)Cc1ccc(C(=O)N(CCc2ccccc2OC)C2CCNC2)cc1 (stereo not drawn)
NF-kB SEAP reporter activity (RAW-Dual [2]; [7]): 0.518 | NF-kB SEAP reporter activity (RAW-Dual [2]; [8]): 1.28

C=C1CCC2C(C)(COC(=O)CCC(=O)O)C(OC(=O)CCC(=O)O)CCC2(C)C1/C=C/C1=CCOC1=O (stereo not drawn) (library stock concentration (final ~1000-fold dilution): 10 mM)
NF-kB SEAP reporter activity (RAW-Dual [1]; agonist: LPS (TLR4) 0.1 ug/mL): 0.94 | NF-kB SEAP reporter activity (RAW-Dual [1]; [4]): 0.908 | NF-kB SEAP reporter activity (RAW-Dual [1]; [5]): 0.924 | NF-kB SEAP reporter activity (RAW-Dual [1]; [6]): 1.06

C=C1CCC2C(C)(COC(=O)CCC(=O)O)C(OC(=O)CCC(=O)O)CCC2(C)C1/C=C/C1=CCOC1=O (stereo not drawn)
NF-kB SEAP reporter activity (RAW-Dual [2]; [7]): 0.926 | NF-kB SEAP reporter activity (RAW-Dual [2]; [8]): 0.985

Cc1ccc(CNc2ncnc3ccc(-c4ccc(CO)o4)cc23)o1
NF-kB SEAP reporter activity (RAW-Dual [2]; [7]): 1.07 | NF-kB SEAP reporter activity (RAW-Dual [2]; [8]): 1.24

N#Cc1ccc2ncnc(NCCc3ccccc3)c2c1
NF-kB SEAP reporter activity (RAW-Dual [2]; [7]): 0.984 | NF-kB SEAP reporter activity (RAW-Dual [2]; [8]): 1.59

Nc1ccc2ncnc(NCCc3ccc(Oc4ccccc4)cc3)c2c1
NF-kB SEAP reporter activity (RAW-Dual [2]; [7]): 1.46

Nc1ccc2ncnc(NCCc3ccc(Oc4ccccc4)cc3)c2c1 (library stock concentration (final ~1000-fold dilution): 10 mM)
NF-kB SEAP reporter activity (RAW-Dual [1]; agonist: LPS (TLR4) 0.1 ug/mL): 1.57 and 1.15 | NF-kB SEAP reporter activity (RAW-Dual [1]; [5]): 0.752 and 0.456 | NF-kB SEAP reporter activity (RAW-Dual [1]; [6]): 1.02 and 0.73

N#Cc1ccc2ncnc(NCCc3ccccc3)c2c1 (library stock concentration (final ~1000-fold dilution): 10 mM)
NF-kB SEAP reporter activity (RAW-Dual [1]; agonist: LPS (TLR4) 0.1 ug/mL): 2.76 | NF-kB SEAP reporter activity (RAW-Dual [1]; [4]): 1.15 | NF-kB SEAP reporter activity (RAW-Dual [1]; [5]): 1.51 | NF-kB SEAP reporter activity (RAW-Dual [1]; [6]): 1.76

Cc1ccc(CNc2ncnc3ccc(-c4ccc(CO)o4)cc23)o1 (library stock concentration (final ~1000-fold dilution): 10 mM)
NF-kB SEAP reporter activity (RAW-Dual [1]; agonist: LPS (TLR4) 0.1 ug/mL): 1.16 | NF-kB SEAP reporter activity (RAW-Dual [1]; [4]): 1.35 | NF-kB SEAP reporter activity (RAW-Dual [1]; [5]): 1.21 | NF-kB SEAP reporter activity (RAW-Dual [1]; [6]): 1.4

O=C(Nc1ccc(Cl)cc1)c1cc2ccccc2cc1OP(=O)(O)O
NF-kB SEAP reporter activity (RAW-Dual [2]; [7]): 0.877 | NF-kB SEAP reporter activity (RAW-Dual [2]; [8]): 1.04

O=C(Nc1ccc(Cl)cc1)c1cc2ccccc2cc1OP(=O)(O)O (library stock concentration (final ~1000-fold dilution): 10 mM)
NF-kB SEAP reporter activity (RAW-Dual [1]; agonist: LPS (TLR4) 0.1 ug/mL): 1.08 | NF-kB SEAP reporter activity (RAW-Dual [1]; [4]): 0.965 | NF-kB SEAP reporter activity (RAW-Dual [1]; [5]): 0.931 | NF-kB SEAP reporter activity (RAW-Dual [1]; [6]): 0.763

N=C(N)NCCCC1NC(=O)C(CCCCN)NC(=O)C(Cc2ccccc2)NC(=O)C(CC(=O)O)NC(=O)CNC1=O.O=C(O)C(F)(F)F (stereo not drawn) (library stock concentration (final ~1000-fold dilution): 10 mM)
NF-kB SEAP reporter activity (RAW-Dual [1]; agonist: LPS (TLR4) 0.1 ug/mL): 1.07 | NF-kB SEAP reporter activity (RAW-Dual [1]; [4]): 0.955 | NF-kB SEAP reporter activity (RAW-Dual [1]; [5]): 1.13 | NF-kB SEAP reporter activity (RAW-Dual [1]; [6]): 0.988

N=C(N)NCCCC1NC(=O)C(CCCCN)NC(=O)C(Cc2ccccc2)NC(=O)C(CC(=O)O)NC(=O)CNC1=O.O=C(O)C(F)(F)F (stereo not drawn)
NF-kB SEAP reporter activity (RAW-Dual [2]; [7]): 0.934 | NF-kB SEAP reporter activity (RAW-Dual [2]; [8]): 1.07

COc1ncc(-c2cc(-c3ncc(CN4CC(C)OC(C)C4)o3)c3cn[nH]c3c2)cc1NS(C)(=O)=O (stereo not drawn)
NF-kB SEAP reporter activity (RAW-Dual [2]; [9]): 0.604 | NF-kB SEAP reporter activity (RAW-Dual [2]; [10]): 2.18

COc1ncc(-c2cc(-c3ncc(CN4CC(C)OC(C)C4)o3)c3cn[nH]c3c2)cc1NS(C)(=O)=O (stereo not drawn) (library stock concentration (final ~1000-fold dilution): 10 mM)
NF-kB SEAP reporter activity (RAW-Dual [3]; agonist: LPS (TLR4) 0.1 ug/mL): 5.18 | NF-kB SEAP reporter activity (RAW-Dual [3]; [4]): 0.639 | NF-kB SEAP reporter activity (RAW-Dual [3]; [5]): 1.01 | NF-kB SEAP reporter activity (RAW-Dual [3]; [6]): 1.39

CCN(CC)Cc1cc(Nc2ccnc3cc(Cl)ccc23)ccc1O.Cl.Cl.O.O
NF-kB SEAP reporter activity (RAW-Dual [2]; [7]): 0.244 | NF-kB SEAP reporter activity (RAW-Dual [2]; [8]): 0.82

CCN(CC)Cc1cc(Nc2ccnc3cc(Cl)ccc23)ccc1O.Cl.Cl.O.O (library stock concentration (final ~1000-fold dilution): 10 mM)
NF-kB SEAP reporter activity (RAW-Dual [1]; agonist: LPS (TLR4) 0.1 ug/mL): 0.419 | NF-kB SEAP reporter activity (RAW-Dual [1]; [4]): 0.184 | NF-kB SEAP reporter activity (RAW-Dual [1]; [5]): 0.719 | NF-kB SEAP reporter activity (RAW-Dual [1]; [6]): 0.633

CN(CCNCc1cn(Cc2ccc(Cl)cc2)nn1)CCNc1ccnc2cc(Cl)ccc12.O=C(O)C(F)(F)F
NF-kB SEAP reporter activity (RAW-Dual [2]; [9]): 1.52 | NF-kB SEAP reporter activity (RAW-Dual [2]; [10]): 2.19

Cc1ccc(NCCN(C)CCNc2ccnc3cc(Cl)ccc23)c2c(=O)c3ccccc3sc12
NF-kB SEAP reporter activity (RAW-Dual [2]; library stock concentration (final ~1000-fold dilution): 2 mM, cytotoxicity flag (confluency mask): not cytotoxic, agonist: Imiquimod (TLR7) […]): 0.907 | NF-kB SEAP reporter activity (RAW-Dual [2]; library stock concentration (final ~1000-fold dilution): 2 mM, cytotoxicity flag (confluency mask): not cytotoxic, agonist: MPLA (TLR4) […]): 1.05

CN(CCNc1ccnc2cc(Cl)ccc12)CCNc1ccnc2cc(Cl)ccc12.Cl.Cl.Cl (library stock concentration (final ~1000-fold dilution): 10 mM)
NF-kB SEAP reporter activity (RAW-Dual [3]; agonist: LPS (TLR4) 0.1 ug/mL): 4.28 | NF-kB SEAP reporter activity (RAW-Dual [3]; [4]): 0.547 | NF-kB SEAP reporter activity (RAW-Dual [3]; [5]): 1.63 | NF-kB SEAP reporter activity (RAW-Dual [3]; [6]): 2.17

CN(CCNc1ccnc2cc(Cl)ccc12)CCNc1ccnc2cc(Cl)ccc12.Cl.Cl.Cl
NF-kB SEAP reporter activity (RAW-Dual [2]; [9]): 0.958 | NF-kB SEAP reporter activity (RAW-Dual [2]; [10]): 2.39

CCN(CCO)CCCC(C)Nc1ccnc2cc(Cl)ccc12.O=S(=O)(O)O (stereo not drawn)
NF-kB SEAP reporter activity (RAW-Dual [2]; library stock concentration (final ~1000-fold dilution): 10 mM water, cytotoxicity flag (confluency mask): not cytotoxic, agonist: Imiquimod (TLR7) […]): 0.389 | NF-kB SEAP reporter activity (RAW-Dual [2]; library stock concentration (final ~1000-fold dilution): 10 mM water, cytotoxicity flag (confluency mask): not cytotoxic, agonist: MPLA (TLR4) […]): 1.3

CN(CCNCc1cn(Cc2ccc(Cl)cc2)nn1)CCNc1ccnc2cc(Cl)ccc12.O=C(O)C(F)(F)F (library stock concentration (final ~1000-fold dilution): 10 mM)
NF-kB SEAP reporter activity (RAW-Dual [3]; agonist: LPS (TLR4) 0.1 ug/mL): 2.67 | NF-kB SEAP reporter activity (RAW-Dual [3]; [4]): 0.269 | NF-kB SEAP reporter activity (RAW-Dual [3]; [5]): 1.18 | NF-kB SEAP reporter activity (RAW-Dual [3]; [6]): 1.87
